Reference: PubChem BioAssay
Activity calls are given as the source filed them.

How the values were obtained:
[1] = A549 cell viability effects, profiling panel, calcein-AM fluorescence, 48 h, basal (AID 1162); settings: higher = more signal
[2] = adipocyte viability effects, profiling panel, cell-based, 3T3-L1 adipocytes, calcein-AM fluorescence, 48 h, basal (AID 1163); settings: 3T3-L1 adipocytes viability, higher = more signal
[3] = HepG2 cell viability effects, profiling panel, calcein-AM fluorescence, 48 h, basal (AID 1164); settings: higher = more signal
[4] = MM1S cell viability effects, profiling panel, calcein-AM fluorescence, 48 h, basal (AID 1165); settings: higher = more signal;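 note: viability of MM1S multiple myeloma cells under basal unstimulated conditions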
[5] = basal RPMI8226 viability, no added stimulus, profiling panel, cell-based, calcein-AM fluorescence, 48 h, PK04 Diversity Set (AID 1166); settings: RPMI8226 myeloma viability, higher = more signal;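 note: cells grown under basal conditions without added stimulus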
[6] = basal HepG2 mitochondrial membrane potential changes, profiling panel, cell-based, JC-1 fluorescence, 24 h, 100 nL compound (AID 1167); settings: higher = more signal
[7] = basal 3T3-L1 adipocyte mitochondrial potential changes, profiling panel, cell-based, JC-1 fluorescence, 3T3-L1 adipocytes, 24 h, 100 nL compound (AID 1168); settings: JC-1 mitochondrial fluorescence, higher = more signal, called active from +8 up or from −8 down
[8] = basal RPMI8226 mitochondrial membrane potential changes, profiling panel, cell-based, JC-1 fluorescence, 24 h, 100 nL compound (AID 1169); settings: RPMI8226 myeloma, JC-1 mitochondrial potential fluorescence, higher = more signal
[9] = basal MM1S mitochondrial membrane potential changes, profiling panel, cell-based, JC-1 fluorescence, 24 h, 100 nL compound (AID 1170); settings: higher = more signal
[10] = A549 lung cancer cell viability effects, profiling panel, resazurin fluorescence, 24 h, PK04 Diversity Set (AID 1171); settings: higher = more signal, called active from +8 up or from −8 down
Note: test concentration not given here.

| SMILES | z-score [1] | z-score [2] | z-score [3] | z-score [4] | z-score [5] | z-score [6] | z-score [7] | z-score [8] | z-score [9] | z-score [10] |
| --- | --- | --- | --- | --- | --- | --- | --- | --- | --- | --- |
| COCCCNC(=O)[C@@]1(C)c2ccccc2C(=O)N(Cc2ccccc2)[C@H]1c1ccc(CO)cc1 | 0.587 | 0.928 | -0.0853 | -0.174 | -2.12 | 0.548 | -1.39 (inactive) | -0.648 | -0.514 | 0.22 (inactive) |
| COc1cc(NN2C(C(O)c3ccccc3)C=CC3C(=O)N(c4ccccc4)C(=O)C32)cc(OC)c1OC (stereo not given) | -0.873 | 0.0146 | 0.253 | 0.673 | 0.0985 | -0.602 | -1.72 (inactive) | 0.179 | -1.41 | -0.381 (inactive) |
| COC(=O)[C@@]1(Cc2ccccc2)[C@H]2c3cc(C(=O)N(C)C)n(Cc4cc(F)c(F)c(F)c4)c3C[C@H]2CN1C(=O)c1ccccc1 | -0.749 | 0.135 | 0.545 | -2.11 | -4.67 | 0.891 | -1.35 (inactive) | -0.368 | -0.951 | -0.0085 (inactive) |
| CN1C(=O)C2C=CC(C(O)C(C)(C)C)N(Nc3ccccc3)C2C1=O (stereo not given) | -0.398 | -1.31 | 0.19 | 0.235 | -1.08 | -1.16 | -0.398 (inactive) | -0.476 | -0.178 | -0.463 (inactive) |
| [N-]=[N+]=NCc1ccccc1C[C@]1(C(=O)NCc2ccccc2)COC(c2ccc(OCCCO)cc2)=N1 | -2.45 | -0.679 | -3.8 | -3.38 | -4.32 | 0.762 | 0.768 (inactive) | -0.891 | -2.3 | -1.42 (inactive) |
| C=CCC(OC(C)=O)[C@@H]1[C@@H](N(Cc2ccc(-c3ccccc3)cc2)C(=O)c2ccc(C)cc2)c2cc(OCCCO)ccc2N1C(=O)c1ccc2ccccc2n1 (stereo not given in full) | 3.36 | 0.389 | 1.85 | -0.68 | 1.28 | 3.31 | 0.285 (inactive) | 0.0312 | 1.96 | 1.87 (inactive) |
| CC(C)[C@H]1COC(=O)N1C(=O)[C@H]1[C@@H](c2ccccc2)N(c2ccccc2)O[C@@H]1C | 0.198 | 0.343 | 0.612 | -0.357 | 0.133 | 0.941 | 0.997 (inactive) | -0.361 | -1.46 | 1.72 (inactive) |
| C=CC[C@@]1(C(N)=O)N=C(c2ccc(OCCCO)cc2)O[C@@H]1c1ccccc1N=[N+]=[N-] | 1.38 | 1.01 | 0.314 | -0.35 | -0.0394 | -0.00877 | 0.875 (inactive) | -0.327 | 0.759 | 1.02 (inactive) |
| C[n+]1ccc2ccc(O)cc2c1 | -0.274 | 0.509 | -1.33 | 0.653 | -1.91 | -0.774 | -0.917 (inactive) | 1.03 | -0.723 | -0.733 (inactive) |
| C=C(CCCC)C(=O)CC[C@@H](OC(=O)c1ccccc1-c1ccccc1C(=O)O)c1ccc(CO)o1 | -0.64 | 0.498 | 0.102 | 0.227 | -0.91 | -1.24 | -0.26 (inactive) | 0.479 | -0.0259 | -0.476 (inactive) |
| CN(C)CCCC[C@@H]1NC(=O)[C@@H]2C[C@H](C(=O)NCCCCCN)[C@H](c3ccc(O)cc3)N2C1=O | 0.635 | 0.177 | -0.0772 | 0.189 | -0.115 | 1.25 | 0.665 (inactive) | -0.286 | -0.592 | -0.475 (inactive) |
| O=c1cccc(-c2ccccc2)o1 | -1.18 | 0.0455 | -0.738 | -1.11 | -0.664 | -1.05 | 0.221 (inactive) | 0.826 | -0.435 | 0.299 (inactive) |
| COC(=O)c1c(CC[C@@H](CO)NC(=O)Nc2ncn[nH]2)oc(C(=O)Cc2ccccc2)c1C(=O)OC | -0.0782 | -0.927 | -0.314 | 0.226 | 0.343 | -0.808 | 0.765 (inactive) | 0.0444 | -0.286 | 0.199 (inactive) |
| CCOC(=O)C1=CC[C@@H](c2cccc(Cl)c2)N(S(=O)(=O)c2ccc(C)cc2)[C@H]1c1ccc(C#N)cc1 | 0.384 | -1.03 | -0.474 | -0.692 | -0.704 | 1.38 | 0.0503 (inactive) | -0.62 | -1.29 | 1.27 (inactive) |
| CCCC[C@@H]1C[C@H]1[C@@H](NC(=O)c1ccccc1)c1ccc(-c2ccccc2)cc1 | -1.54 | -1.15 | -3.24 | -2.55 | -4.26 | -3.59 | -0.49 (inactive) | -0.568 | -2.19 | -1.31 (inactive) |
| CO[C@H]1O[C@H](CO)[C@@H](OC(=O)Nc2ccc(C(F)(F)F)cc2)[C@H](OC(=O)Nc2ccccc2)[C@@H]1OC(=O)Nc1ccccc1 | -0.902 | -0.133 | -1.28 | -2.72 | -2.84 | -0.901 | -1.47 (inactive) | -0.828 | 0.469 | -0.0537 (inactive) |
| [N-]=[N+]=NCc1ccccc1C[C@@]1(C(=O)NCc2ccccc2)N=C(c2ccc(OCCCO)cc2)O[C@@H]1c1ccccc1CN=[N+]=[N-] | -0.293 | -0.0193 | 0.236 | -0.645 | -1.13 | 0.0212 | -0.835 (inactive) | -0.66 | -1.32 | 1.01 (inactive) |
| O=C1OCCC/C=C\[C@H]2OC34C=CCN(Cn5nnc6ccccc65)C(=O)[C@H]3N(CCCO)C(=O)[C@@H]4C12 (stereo not given in full) | -0.745 | 0.737 | -0.395 | 1.25 | -0.284 | -0.313 | 1.16 (inactive) | -0.0773 | -0.73 | 0.651 (inactive) |
| COC(=O)[C@@]1(Cc2ccc(F)cc2)[C@H]2c3cc(C(=O)N4CCCC4)n(Cc4ccc(Cl)c(C(F)(F)F)c4)c3C[C@H]2CN1C(=O)c1ccccc1 | -0.463 | -0.286 | -0.452 | -0.604 | -2.4 | 1.09 | -1.33 (inactive) | -0.673 | -1.96 | -1.53 (inactive) |
| COC(=O)[C@@]1(Cc2ccc(OC)cc2)[C@H]2c3cc(C(=O)N(C)C)n(CCSCCO)c3C[C@H]2CN1C(=O)c1ccccc1 | -0.46 | -0.774 | 0.595 | -2.12 | -0.254 | 1.47 | -0.358 (inactive) | 0.179 | -1.07 | -0.494 (inactive) |
| CCCC[C@@H]1C[C@H]1[C@@H](NC(=O)c1ccccc1)c1ccccc1 | -1.2 | -0.902 | -1.02 | -1.43 | -1.48 | -2.36 | -1.07 (inactive) | 0.203 | -1.25 | -0.324 (inactive) |
